The list is not random: actives were taken first. Their share in the collection is about 2.3%.
EBNA-1 inh: blocks EBNA-1 binding to DNA; EBNA-1 DNA binding, fluorescence polarization; inhibition, % at 14.8 µM; 0.34% of 300,000 active; AID 1950; in the data active = inhibition above about 28%
MsrA inh: bovine MsrA inhibition. purified bovine MsrA, absorbance read-out. inhibition, % at 15.5 µM. 0.75% of 360,000 active. AID 651718; in the data active = inhibition above about 4.5%;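 note: 0% = vehicle wells with enzyme and 100% = reference inhibitor wells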
ZTA counter: ZTA (EBV) inhibition in EBNA-1 counter-screen. ZTA-DNA binding, fluorescence polarization. inhibition, % at 11 µM. 0.15% of 320,000 active. AID 2234; in the data active = inhibition above about 33%
Target sequence (P03206 whole entry, looked up): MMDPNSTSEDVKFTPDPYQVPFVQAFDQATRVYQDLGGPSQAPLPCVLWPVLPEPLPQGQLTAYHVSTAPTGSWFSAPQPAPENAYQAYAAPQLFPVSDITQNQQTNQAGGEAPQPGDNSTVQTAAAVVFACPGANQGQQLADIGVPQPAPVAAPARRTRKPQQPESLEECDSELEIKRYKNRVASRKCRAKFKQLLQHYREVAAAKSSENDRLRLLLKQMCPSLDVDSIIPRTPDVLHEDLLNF
PP1 counter: counter-screen for PP5 inhibitors: inhibitors of human PP1-alpha. P62136. purified PP1alpha, OMFP fluorescence. inhibition, % at 6.7 µM. 0.9% of 320,000 active. AID 2235;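 active = inhibition above the mean inhibition of all tested compounds plus 3 SD, computed separately for each screening campaign, cut at about 15% in these data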
Target sequence (P62136 whole entry, looked up): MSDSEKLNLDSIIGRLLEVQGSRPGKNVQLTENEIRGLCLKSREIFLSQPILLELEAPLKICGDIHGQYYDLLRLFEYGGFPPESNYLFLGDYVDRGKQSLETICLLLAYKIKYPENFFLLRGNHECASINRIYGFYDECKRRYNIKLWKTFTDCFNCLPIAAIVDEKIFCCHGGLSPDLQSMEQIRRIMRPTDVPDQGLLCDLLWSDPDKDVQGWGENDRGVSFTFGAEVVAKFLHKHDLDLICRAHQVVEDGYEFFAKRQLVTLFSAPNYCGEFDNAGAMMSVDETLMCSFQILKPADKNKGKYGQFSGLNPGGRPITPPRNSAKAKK
MsrA act: activators of bovine methionine sulfoxide reductase A | purified bovine MsrA, absorbance read-out | activation, % at 10.6 µM | 0.3% of 360,000 active | AID 602163; in the data active = activation above about 7.5%;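 note: 0% = vehicle and 100% = reference activator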
PP5 primary: blocks human protein phosphatase 5 activity. P53041. purified PP5c, OMFP substrate fluorescence. inhibition, % at 6.7 µM. 0.18% of 320,000 active. AID 1987;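 active = inhibition above the campaign's mean inhibition across all tested compounds plus 3 SD, cut at about 9.5% in these data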;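 note: 0% = DMSO only and 100% = 100 µM cantharidin control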
An asterisk follows results filed as active; / = no result shown.

SMILES	EBNA-1 inh	MsrA inh	ZTA counter	PP1 counter	MsrA act	PP5 primary
NC(=S)N=Nc1c(O)[nH]c2ccc(F)cc12	-8	4.5*	-2	-3	-2	2
CCS(=O)(=O)c1nc2ccccc2n1Cc1ccccn1	-4	0	17	-8	1	1
CC(=O)Nc1ccc(NC(=O)COc2ccc(-c3ccc(C#N)cc3)cc2)cc1	-2	0	12	17*	-7	-2
Fc1ccc(-c2n[nH]c(=S)n2Cc2ccccc2)cc1	-3	/	-7	-4	-1	2
COc1ccccc1NC(=O)c1cc2ccccc2o/c1=N\O	42*	1	14	0	0	-1
COc1ccc(C(=O)N/C(=C/c2ccco2)C(=O)NC2CCS(=O)(=O)C2)cc1 (stereo unspecified)	6	4	-3	1	-2	-2
CN(C)c1ccc(-c2nn3c(-c4ccccc4Cl)nnc3s2)cc1	22	2	5	16*	-5	2
Cc1ccc2nsnc2c1NC(=O)c1ccc(-c2cc(Cl)ccc2Cl)o1	13	0	-10	25*	-3	4
C#CCOCCOCCOCCNc1nc(N2CCN(C(=O)CCCCCCCCCCNC(=O)[C@H]([C@@H](C)CC)n3cc(CCCCN=C(N)N)nn3)CC2)nc(N2CCN(C(=O)CCCCCCCCCCNC(=O)[C@H](CCCCN)n3cc(C[C@@H](C)CC)nn3)CC2)n1	3	/	126*	71*	/	9
COc1cccc(/C=N/NC(=O)c2cccc(N3CCCC3=O)c2)c1	-4	-1	3	1	-3	2
CCN(CC(=O)Nc1c(F)cccc1F)C(=O)c1ccc(C)c(S(=O)(=O)N2CCCCC2)c1	6	/	0	-2	-2	-2
CC(=O)Nc1ccc(NC(=O)c2ccc(-c3ccc([N+](=O)[O-])cc3)o2)cc1	-4	0	-16	16*	-5	1
COc1cccc2cc(C(=O)C3=C(O)C(=O)N(CCN4CCOCC4)C3c3cccc(Cl)c3)oc12 (stereo unspecified)	11	3	5	23*	-14	-2
CCC(C)NS(=O)(=O)c1ccc(NC(=O)c2cccs2)cc1 (stereo unspecified)	2	-1	8	-1	-1	2
C/C(=N/Nc1ncc(Br)cn1)c1ccc(Br)cc1	-14	1	-6	-3	-4	1
N#Cc1c(N2CCN(C(=O)c3ccccc3)CC2)nc(-c2ccccc2)c2c1CCCC2	-11	1	-21	16*	-2	1
Cc1ccc(SCC(=O)OCc2csc(CC(=O)Nc3ccccc3C)n2)cc1C	/	-1	-12	12	-5	6
CCOC(=O)Nc1ccc2c(COC(=O)C(NS(=O)(=O)c3ccc(Cl)cc3)C(C)O)cc(=O)oc2c1 (stereo unspecified)	/	4.6*	/	/	-3	/
CCCNC(=O)c1ccc(N2CCC3(CC2)CC(c2cccc(Br)c2)=NO3)c(NC(=O)c2ccccc2)c1	7	0	1	16*	0	2
CCCCNC(=O)/C(C#N)=C/c1ccc(-c2ccc(S(=O)(=O)N3CCOCC3)cc2)o1	-9	0	44*	4	-8	2
CC(C)(C)OC(=O)C[C@@H]1C/C=C\C[C@@H](CC(=O)N[C@@H](CO)Cc2ccccc2)C(=O)NCCOC1=O	/	1	/	/	-4	/
O=C(Nc1ccc(Cl)c(Cl)c1)Nc1nccs1	-8	2	-1	18*	-2	7
CCCN1CCCCC(NC(=O)c2ccc(-c3ccccc3)cc2)C1=O (stereo unspecified)	/	1	/	/	/	/
COCCCNC(=O)c1ccc2c(=O)n(Cc3ccc4c(c3)OCO4)c(=S)[nH]c2c1	-2	-1	-8	17*	-2	3
O=C(Cc1cccs1)NNC(=S)NC(=O)c1ccccc1	-3	1	5	3	1	-2
SMILES	EBNA-1 inh	MsrA inh	ZTA counter	PP1 counter	MsrA act	PP5 primary
O=C(N/N=C/c1ccc(N2CCOCC2)cc1)c1cccs1	-4	4.6*	0	-1	-7	0
CC(=O)Nc1ccc2c(c1)C(=O)c1cccc(C(=O)O)c1-2	/	-1	/	/	2	/
c1coc(-c2nc(-c3ccco3)c(-c3ccco3)nc2-c2ccco2)c1	38*	2	76*	43*	-14	2
COc1cc(/C=N/NC(=O)c2nnn(-c3nonc3N)c2-c2cccs2)ccc1O	-4	4	0	1	-11	2
O=C(CSc1nnc(SCc2ccccc2)s1)N/N=C/C=C/c1ccccc1[N+](=O)[O-]	7	1	-10	16*	-1	5
Cc1ccc(/C=C2\SC(N3CCN(C(c4ccccc4)c4ccccc4)CC3)=NC2=O)o1	3	2	-1	17*	-3	2
O=C1Nc2ccccc2C(O)(C(=O)NCc2ccco2)N1c1ccc(Cl)c(Cl)c1 (stereo unspecified)	-7	/	-27	-2	-2	-8
CC(=O)OC[C@H]1O[C@H](C#Cc2ccc(C(C)(C)C)cc2)C=C[C@H]1OC(=O)Nc1ccccc1	/	1	/	/	/	/
Cc1ccccc1NC(=O)NC1(C(=O)N2CCC(O)CC2)CCCCC1	-14	0	5	6	-3	2
Cc1c(Cl)cccc1NC(=S)NCCC(c1ccccc1)c1ccccc1	4	0	12	6	7	1
N#CCCN1CCN(C(=O)c2c(N)no[n+]2[O-])CC1	-2	1	-1	-6	-2	-2
O=S(=O)(NCCSCc1ccc(Cl)cc1Cl)c1ccc2c(c1)OCCO2	-2	2	9	-4	0	5
Cc1cc([N+](=O)[O-])nn1Cc1ccc(C(=O)N/N=C/c2ccc(O)cc2O)cc1	-12	3	19	16*	-4	-3
O=C(CSc1nnc(-c2ccc(F)cc2)c2ccccc12)Nc1cccc(Cl)c1	6	2	10	16*	-7	-2
COc1ccc(OC)c(NC(=O)CS(=O)(=O)c2ccccc2)c1	2	1	-18	-2	-2	1
CCOC(=O)C1CCCN(C(=O)c2cc(F)cc(F)c2)CC1 (stereo unspecified)	/	0	/	/	-2	/
CNc1cncc(C(=O)O)c1	42*	0	-19	-2	-2	2
Cn1c(=O)c2c(ncn2CC(COCc2ccccc2)OCc2ccccc2)n(C)c1=O (stereo unspecified)	6	1	15	0	-6	2
Cc1ccccc1C1C(C#N)=C2N=C(N)c3c(sc4c3CCCCC4)N2C2=C1C(=O)CC(C)(C)C2 (stereo unspecified)	-4	0	1	15*	-5	3
Cc1c(C(=O)O)cccc1-n1c(C)cc(/C=C(/C#N)C(=O)NCc2ccccc2)c1C	2	4	-2	0	-3	1
C#CCn1c(=NC(=O)c2ccc(Br)s2)sc2cccc(OC)c21	5	1	11	16*	-2	0
Cc1nc(-c2ccc([N+](=O)[O-])cc2)sc1C(=O)O	3	4.6*	-1	-1	-16	0
CCN1CCCC1CNC(=O)C(=O)NCCc1ccc(OC)c(OC)c1 (stereo unspecified)	-8	0	-1	-5	1	0
CC(=O)Nc1nc(C)c(-c2csc(Nc3cccc(C(C)=O)c3)n2)s1	-3	4.6*	-9	-3	-2	1
